According to the supplement of paper PMC12339681:
Where a name gives a salt, the structure may show the parent alone.

System: PBMC-derived induced microglia-like cells (piMGLC)
Experiment: synaptosome phagocytic index relative to DMSO control (fraction of DMSO); higher = more phagocytosis
Conditions: concentration: 10 uM (2 uM for compounds listed in Table S2); pretreatment time: 24 h; assay time: 3 h

SMILES | synaptosome phagocytic index
CNS(=O)(=O)Cc1ccc2[nH]cc(CCN(C)C)c2c1 [Sumatriptan_(succinate)] | 0.992
CN1CC[C@H](c2c(O)cc(O)c3c(=O)cc(-c4ccccc4Cl)oc23)[C@H](O)C1 [Flavopiridol_(Hydrochloride)] | 0.995
CCc1c2c(nc3ccc(OC(=O)N4CCC(N5CCCCC5)CC4)cc13)-c1cc3c(c(=O)n1C2)COC(=O)[C@]3(O)CC [Irinotecan] | 0.692
Cc1c(N)c(=O)n(-c2ccccc2)n1C [Ampyrone] | 0.708
COC(=O)N[C@H](C(=O)N[C@@H](Cc1ccccc1)[C@@H](O)CN(Cc1ccc(-c2ccccn2)cc1)NC(=O)[C@@H](NC(=O)OC)C(C)(C)C)C(C)(C)C [Atazanavir_(sulfate)] | 0.81
Cc1ccnc2c1NC(=O)c1cccnc1N2C1CC1 [Nevirapine] | 0.84
NC1=N[C@@]2(c3cc(NC(=O)c4ccc(F)cn4)ccc3F)COC[C@H]2CS1 | 1.35
C[C@@]1(c2cc(NC(=O)c3ccc(C#N)cn3)ccc2F)C=CSC(N)=N1 [Atabecestat] | 0.547
CN/C(=N\CCSCc1nc[nH]c1C)NC#N [Cimetidine] | 1.07
COC(=O)C1=C(C)NC(C)=C(C(=O)OCCN(C)Cc2ccccc2)C1c1cccc([N+](=O)[O-])c1 (stereo unspecified) [Nicardipine_(hydrochloride)] | 0.627
CC(C)CCN(CCC(C)C)C(=O)c1ccc2nc(-c3ccc(C#N)cc3)c(CCCN3CCCC3)n2c1 | 0.408
CC1(C)O[C@@H]2[C@@H](CO[C@@]3(COS(N)(=O)=O)OC(C)(C)O[C@@H]23)O1 [Topiramate] | 1.08
COCCOC(=O)C1=C(C)NC(C)=C(C(=O)OC(C)C)C1c1cccc([N+](=O)[O-])c1 (stereo unspecified) [Nimodipine] | 0.85
CC(C)(C)CCN1C[C@@H]2C(CNC(=O)c3cc(Cl)cc(Cl)c3)[C@@H]2C1 (stereo partly specified) | 0.191
CCCCC1C(=O)N(c2ccccc2)N(c2ccccc2)C1=O [Phenylbutazone] | 0.797
CCN(CC)Cc1ccc2cc(COC(=O)Nc3ccc(C(=O)NO)cc3)ccc2c1 [Givinostat_(hydrochloride_monohydrate)] | 0.482
CNCCCC1c2ccccc2C=Cc2ccccc21 [Protriptyline_(hydrochloride)] | 0.93
CN1[C@@H]2CC[C@H]1C[C@@H](OC(c1ccccc1)c1ccccc1)C2 [Benztropine_(mesylate)] | 0.833

SMILES | synaptosome phagocytic index
C#CCN[C@@H]1CCc2ccccc21 [Rasagiline_(mesylate)] | 0.965
COc1ccc2c(c1)c(CC(=O)O)c(C)n2C(=O)c1ccc(Cl)cc1 [Indomethacin_(sodium_hydrate)] | 0.618
CN1CC[C@H](c2c(O)cc(O)c3c(=O)cc(-c4ccccc4Cl)oc23)[C@H](O)C1 [Flavopiridol] | 0.936
CN1C2CCCC1CC(NC(=O)c1nn(C)c3ccccc13)C2 (stereo unspecified) [Granisetron_(Hydrochloride)] | 0.891
C#Cc1cccc(Nc2ncnc3cc(OCCOC)c(OCCOC)cc23)c1 [Erlotinib_(Hydrochloride)] | 0.391
COC1(c2sc3c(N4CCOCC4)nc(-c4cnc(N)nc4)nc3c2C)COC1 | 0.384
C[C@H](Cn1cnc2c(N)ncnc21)OCP(=O)(O)O [Tenofovir] | 0.906
CC(C)c1nc(CN(C)C(=O)N[C@H](C(=O)N[C@@H](Cc2ccccc2)C[C@H](O)[C@H](Cc2ccccc2)NC(=O)OCc2cncs2)C(C)C)cs1 [Ritonavir] | 0.742
O=C1c2cccc3c2[C@H](CCC3)CN1[C@@H]1CN2CCC1CC2 [Palonosetron_(Hydrochloride)] | 0.526
CC(C)Nc1cccnc1N1CCN(C(=O)c2cc3cc(NS(C)(=O)=O)ccc3[nH]2)CC1 [Delavirdine_(mesylate)] | 0.749
Nc1cc(C(F)(F)F)c(-c2cc(N3CCOCC3)nc(N3CCOCC3)n2)cn1 [Buparlisib_(Hydrochloride)] | 0.429
C[C@@H](c1ncncc1F)[C@](O)(Cn1cncn1)c1ccc(F)cc1F [Voriconazole] | 0.893
N#Cc1ccc(COC[C@H]2O[C@@H](n3c(NCc4ccc(Cl)c(Cl)c4)nc4c(N)ncnc43)[C@H](O)[C@@H]2O)cc1 | 0.479
O=C(Oc1ccccc1C(=O)O)c1ccccc1O [Salsalate] | 0.409
COc1ccc2c(c1)c(CC(=O)O)c(C)n2C(=O)c1ccc(Cl)cc1 [Indomethacin] | 1.22
Oc1cc(-c2nc(-c3ccccc3)[nH]c2-c2ccncc2)ccc1Cl | 0.229
CCc1nc(N)nc(N)c1-c1ccc(Cl)cc1 [Pyrimethamine] | 1.01
Cc1nc(Nc2ncc(C(=O)Nc3c(C)cccc3Cl)s2)cc(N2CCN(CCO)CC2)n1 [Dasatinib] | 0.243
